# Of roughly 8,800 targets only a part is listed; those with a hit were picked by preference. About 0.5% of all pairs of compound and target were hits. Values without a mark were called inactive.
# Columns and labels:
# Assay in all cases: log2 fold change, soluble protein after heating vs DMSO (PISA); higher = thermal stabilisation; K562 lysate, 10 uM; active = over 0.2 and 3.5 SD of the protein, either way, in both replicates (recomputed)
# lapatinib = compound: CS(=O)(=O)CCNCc1ccc(-c2ccc3ncnc(Nc4ccc(OCc5cccc(F)c5)c(Cl)c4)c3c2)o1 [lapatinib]
# Procedure, shortened: (§1)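 Soluble protein was defined as the supernatant remaining after 21,000xg for 90 min, following pooling of heated aliquots and adjustment to 0.5% NP-40 at 4°C. Before that, crude K562 extract at 1 mg/mL protein in PBS pH 7.4 with 1 mM MgCl2 was treated with 10 μM compound for 30 min and heated for 3 min across 48°C-58°C. Quantification used TMTpro 16plex LC-MS/MS with channel sums equalised, and values are log-two fold changes in thermal stability relative to solvent controls from duplicates.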
# pictilisib = compound: CS(=O)(=O)N1CCN(Cc2cc3nc(-c4cccc5[nH]ncc45)nc(N4CCOCC4)c3s2)CC1 [pictilisib]
# Procedure, shortened: as §1
# crizotinib = compound: C[C@@H](Oc1cc(-c2cnn(C3CCNCC3)c2)cnc1N)c1c(Cl)ccc(F)c1Cl [crizotinib]
# Procedure, shortened: as §1
# [1] = compound: C[C@H](C1=CC=C(C=C1)C(=O)NC2=C3C=CNC3=NC=C2)N
# Procedure, shortened: as §1
# duvelisib = compound: C[C@H](Nc1ncnc2nc[nH]c12)c1cc2cccc(Cl)c2c(=O)n1-c1ccccc1 [duvelisib]
# Procedure, shortened: as §1
# gandotinib = compound: Cc1cc(Nc2cc(CN3CCOCC3)c3nc(C)c(Cc4ccc(Cl)cc4F)n3n2)n[nH]1 [gandotinib]
# Procedure, shortened: as §1
# tozasertib = compound: Cc1cc(Nc2cc(N3CCN(C)CC3)nc(Sc3ccc(NC(=O)C4CC4)cc3)n2)n[nH]1 [tozasertib]
# Procedure, shortened: as §1
# doramapimod = compound: Cc1ccc(-n2nc(C(C)(C)C)cc2NC(=O)Nc2ccc(OCCN3CCOCC3)c3ccccc23)cc1 [doramapimod]
# Procedure, shortened: as §1
# bafetinib = compound: Cc1ccc(NC(=O)c2ccc(CN3CC[C@H](N(C)C)C3)c(C(F)(F)F)c2)cc1Nc1nccc(-c2cncnc2)n1 [bafetinib]
# Procedure, shortened: as §1
# [2] = compound: Cc1cccc(CC(=O)N2CCc3c2ccc(-c2cn(C)c4ncnc(N)c24)c3F)n1
# Procedure, shortened: as §1
# nilotinib = compound: Cc1cn(-c2cc(NC(=O)c3ccc(C)c(Nc4nccc(-c5cccnc5)n4)c3)cc(C(F)(F)F)c2)cn1 [nilotinib]
# Procedure, shortened: as §1
# [3] = compound: Cc1nc(Nc2n[nH]c3c2CN(C(=O)N[C@H](CN(C)C)c2ccccc2)C3(C)C)c2sccc2n1
# Procedure, shortened: as §1
# dasatinib = compound: Cc1nc(Nc2ncc(C(=O)Nc3c(C)cccc3Cl)s2)cc(N2CCN(CCO)CC2)n1 [dasatinib]
# Procedure, shortened: as §1
# [4] = compound: Cc1ncc(-c2ccnc(Nc3ccc(S(C)(=O)=O)cc3)n2)n1C(C)C
# Procedure, shortened: as §1
# [5] = compound: Cn1cc(-c2ccc3c(c2)CCN3C(=O)Cc2cccc(C(F)(F)F)c2)c2c(N)ncnc21
# Procedure, shortened: as §1
# quisinostat = compound: Cn1cc(CNCC2CCN(c3ncc(C(=O)NO)cn3)CC2)c2ccccc21 [quisinostat]
# Procedure, shortened: as §1
# tipifarnib = compound: Cn1cncc1[C@@](N)(c1ccc(Cl)cc1)c1ccc2c(c1)c(-c1cccc(Cl)c1)cc(=O)n2C [tipifarnib]
# Procedure, shortened: as §1
# [6] = compound: NC(=O)Nc1cc(-c2cccc(F)c2)sc1C(=O)N[C@H]1CCCNC1
# Procedure, shortened: as §1
# [7] = compound: NC(=O)c1cnc(N[C@@H]2CCCC[C@@H]2N)nc1Nc1cccc(-n2nccn2)c1
# Procedure, shortened: as §1
# [8] = compound: NC1(c2ccc(-c3nc4ccn5c(=O)[nH]nc5c4cc3-c3ccccc3)cc2)CCC1
# Procedure, shortened: as §1
# Chain of UniProt Q9UBN7 (Q9UBN7 whole entry, looked up): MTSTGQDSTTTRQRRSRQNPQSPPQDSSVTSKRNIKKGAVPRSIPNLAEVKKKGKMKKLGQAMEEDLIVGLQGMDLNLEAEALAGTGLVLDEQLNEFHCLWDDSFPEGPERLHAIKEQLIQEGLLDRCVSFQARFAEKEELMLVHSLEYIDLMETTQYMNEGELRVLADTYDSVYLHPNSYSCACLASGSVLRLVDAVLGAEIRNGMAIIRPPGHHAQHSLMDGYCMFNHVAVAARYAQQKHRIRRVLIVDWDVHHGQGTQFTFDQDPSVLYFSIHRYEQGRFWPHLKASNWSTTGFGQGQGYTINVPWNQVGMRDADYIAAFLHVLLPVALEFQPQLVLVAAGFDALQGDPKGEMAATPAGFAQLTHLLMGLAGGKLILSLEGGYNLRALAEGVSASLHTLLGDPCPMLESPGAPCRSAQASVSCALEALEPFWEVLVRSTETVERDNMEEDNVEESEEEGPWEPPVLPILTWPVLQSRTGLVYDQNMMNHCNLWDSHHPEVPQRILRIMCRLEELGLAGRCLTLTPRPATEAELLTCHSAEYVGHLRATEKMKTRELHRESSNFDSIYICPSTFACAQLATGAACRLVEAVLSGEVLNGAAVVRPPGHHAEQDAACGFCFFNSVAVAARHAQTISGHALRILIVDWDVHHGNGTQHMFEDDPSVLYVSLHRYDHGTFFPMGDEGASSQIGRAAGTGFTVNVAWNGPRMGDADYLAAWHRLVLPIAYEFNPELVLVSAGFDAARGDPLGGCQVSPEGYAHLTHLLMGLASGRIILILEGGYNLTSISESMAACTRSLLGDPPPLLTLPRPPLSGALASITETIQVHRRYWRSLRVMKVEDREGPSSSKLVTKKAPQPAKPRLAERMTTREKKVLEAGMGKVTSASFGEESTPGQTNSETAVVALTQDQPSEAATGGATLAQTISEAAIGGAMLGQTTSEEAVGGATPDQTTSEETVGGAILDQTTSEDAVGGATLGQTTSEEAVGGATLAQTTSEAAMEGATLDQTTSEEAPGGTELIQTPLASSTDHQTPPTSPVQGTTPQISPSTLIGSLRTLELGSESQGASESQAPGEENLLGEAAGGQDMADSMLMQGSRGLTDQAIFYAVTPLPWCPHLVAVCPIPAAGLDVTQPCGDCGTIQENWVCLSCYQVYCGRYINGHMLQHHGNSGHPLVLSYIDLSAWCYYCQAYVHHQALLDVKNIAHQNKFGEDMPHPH
# Chain of UniProt Q68CZ6 (Q68CZ6 whole entry, looked up): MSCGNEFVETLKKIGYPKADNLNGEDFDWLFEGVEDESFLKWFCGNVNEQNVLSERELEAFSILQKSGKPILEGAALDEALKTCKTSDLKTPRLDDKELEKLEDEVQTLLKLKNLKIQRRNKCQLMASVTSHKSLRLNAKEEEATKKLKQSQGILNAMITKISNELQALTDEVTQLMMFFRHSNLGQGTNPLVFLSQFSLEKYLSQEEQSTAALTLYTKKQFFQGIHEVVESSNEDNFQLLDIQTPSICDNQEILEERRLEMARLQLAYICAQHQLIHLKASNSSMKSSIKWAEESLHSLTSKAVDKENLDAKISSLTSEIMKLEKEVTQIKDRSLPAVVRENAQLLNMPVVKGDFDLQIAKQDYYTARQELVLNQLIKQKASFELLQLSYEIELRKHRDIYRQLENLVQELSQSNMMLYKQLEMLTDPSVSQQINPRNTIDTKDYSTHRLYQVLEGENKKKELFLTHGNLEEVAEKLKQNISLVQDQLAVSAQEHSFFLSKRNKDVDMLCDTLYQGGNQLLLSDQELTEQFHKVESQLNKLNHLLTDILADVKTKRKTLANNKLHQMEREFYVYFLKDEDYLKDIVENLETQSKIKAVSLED
# Chain of UniProt Q9H1B7 (Q9H1B7 whole entry, looked up): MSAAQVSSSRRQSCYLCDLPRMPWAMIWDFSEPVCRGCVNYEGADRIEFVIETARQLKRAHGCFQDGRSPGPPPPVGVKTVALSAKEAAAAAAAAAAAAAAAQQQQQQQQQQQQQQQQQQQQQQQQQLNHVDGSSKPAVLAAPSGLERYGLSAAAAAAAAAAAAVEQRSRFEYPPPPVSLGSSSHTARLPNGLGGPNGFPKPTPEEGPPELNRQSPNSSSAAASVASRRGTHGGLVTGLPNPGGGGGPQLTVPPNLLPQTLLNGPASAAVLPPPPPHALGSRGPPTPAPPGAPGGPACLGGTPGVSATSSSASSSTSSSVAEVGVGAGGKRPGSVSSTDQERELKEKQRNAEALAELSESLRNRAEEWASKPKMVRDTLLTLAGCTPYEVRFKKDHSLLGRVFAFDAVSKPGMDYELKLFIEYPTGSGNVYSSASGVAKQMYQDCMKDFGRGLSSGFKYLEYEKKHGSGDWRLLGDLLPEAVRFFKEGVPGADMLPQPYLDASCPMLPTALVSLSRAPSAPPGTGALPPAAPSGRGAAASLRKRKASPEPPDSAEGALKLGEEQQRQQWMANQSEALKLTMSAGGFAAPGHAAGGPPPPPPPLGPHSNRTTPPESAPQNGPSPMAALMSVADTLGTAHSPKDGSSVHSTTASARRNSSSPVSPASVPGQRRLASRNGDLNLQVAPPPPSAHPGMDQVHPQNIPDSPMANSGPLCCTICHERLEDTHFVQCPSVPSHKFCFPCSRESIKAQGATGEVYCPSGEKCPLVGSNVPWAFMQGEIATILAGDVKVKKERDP
# Chain of UniProt Q53T59 (Q53T59 whole entry, looked up): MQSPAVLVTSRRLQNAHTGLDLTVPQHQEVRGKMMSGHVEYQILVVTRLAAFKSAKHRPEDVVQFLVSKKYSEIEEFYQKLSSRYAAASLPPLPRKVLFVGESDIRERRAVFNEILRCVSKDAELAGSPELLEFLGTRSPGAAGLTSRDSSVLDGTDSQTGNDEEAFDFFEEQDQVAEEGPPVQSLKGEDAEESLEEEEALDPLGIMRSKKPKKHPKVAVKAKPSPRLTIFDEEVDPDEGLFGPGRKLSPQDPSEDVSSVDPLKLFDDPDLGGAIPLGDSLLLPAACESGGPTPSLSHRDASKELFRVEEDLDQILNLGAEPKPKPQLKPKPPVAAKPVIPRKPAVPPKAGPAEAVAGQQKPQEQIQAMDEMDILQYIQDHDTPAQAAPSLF
# Chain of UniProt P04792 (P04792 whole entry, looked up): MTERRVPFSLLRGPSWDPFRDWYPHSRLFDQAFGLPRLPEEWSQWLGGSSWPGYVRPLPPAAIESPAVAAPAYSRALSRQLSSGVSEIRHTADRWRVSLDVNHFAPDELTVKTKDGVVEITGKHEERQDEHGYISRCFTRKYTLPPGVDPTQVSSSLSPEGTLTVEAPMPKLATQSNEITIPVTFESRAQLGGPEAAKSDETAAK
# Chain of UniProt P20839 (P20839 whole entry, looked up): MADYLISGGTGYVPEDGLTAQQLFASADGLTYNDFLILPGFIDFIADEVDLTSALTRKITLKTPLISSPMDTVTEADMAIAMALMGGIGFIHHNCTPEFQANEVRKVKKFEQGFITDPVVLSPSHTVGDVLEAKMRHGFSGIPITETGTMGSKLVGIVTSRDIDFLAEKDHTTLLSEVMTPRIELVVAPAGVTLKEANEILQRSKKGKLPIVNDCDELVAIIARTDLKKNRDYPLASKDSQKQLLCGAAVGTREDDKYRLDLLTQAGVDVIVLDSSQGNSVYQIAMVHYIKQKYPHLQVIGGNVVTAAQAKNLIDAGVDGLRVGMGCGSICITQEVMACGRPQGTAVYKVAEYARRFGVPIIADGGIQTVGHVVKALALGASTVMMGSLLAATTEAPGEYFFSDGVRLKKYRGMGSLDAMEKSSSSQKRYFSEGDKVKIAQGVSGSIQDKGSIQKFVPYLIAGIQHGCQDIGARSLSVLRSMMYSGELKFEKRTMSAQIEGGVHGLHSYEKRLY
# Chain of UniProt Q9NVX7 (Q9NVX7 whole entry, looked up): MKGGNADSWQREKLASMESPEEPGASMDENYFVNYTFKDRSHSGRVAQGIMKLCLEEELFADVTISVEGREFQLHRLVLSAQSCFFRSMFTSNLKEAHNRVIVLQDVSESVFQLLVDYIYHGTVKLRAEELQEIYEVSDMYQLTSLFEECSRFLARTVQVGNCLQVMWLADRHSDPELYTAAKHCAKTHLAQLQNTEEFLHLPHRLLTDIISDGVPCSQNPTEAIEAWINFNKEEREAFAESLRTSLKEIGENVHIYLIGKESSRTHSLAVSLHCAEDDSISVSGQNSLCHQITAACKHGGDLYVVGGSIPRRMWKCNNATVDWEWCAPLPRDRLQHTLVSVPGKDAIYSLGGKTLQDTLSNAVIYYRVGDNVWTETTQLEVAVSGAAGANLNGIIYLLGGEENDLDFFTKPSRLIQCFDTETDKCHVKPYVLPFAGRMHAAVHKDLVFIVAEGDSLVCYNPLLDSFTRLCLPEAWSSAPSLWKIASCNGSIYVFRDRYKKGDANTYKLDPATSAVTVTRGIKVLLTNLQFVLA
# Chain of UniProt Q99871 (Q99871 whole entry, looked up): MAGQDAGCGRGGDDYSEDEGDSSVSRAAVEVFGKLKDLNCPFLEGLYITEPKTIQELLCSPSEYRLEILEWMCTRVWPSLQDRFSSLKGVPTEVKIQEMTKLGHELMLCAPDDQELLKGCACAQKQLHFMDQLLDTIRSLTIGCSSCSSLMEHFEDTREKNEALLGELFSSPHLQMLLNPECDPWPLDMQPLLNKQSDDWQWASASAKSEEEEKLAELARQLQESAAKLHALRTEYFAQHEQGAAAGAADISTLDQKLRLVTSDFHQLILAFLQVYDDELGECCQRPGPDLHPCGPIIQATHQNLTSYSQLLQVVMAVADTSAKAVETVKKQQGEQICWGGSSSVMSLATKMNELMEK
# Chain of UniProt P09429 (P09429 whole entry, looked up): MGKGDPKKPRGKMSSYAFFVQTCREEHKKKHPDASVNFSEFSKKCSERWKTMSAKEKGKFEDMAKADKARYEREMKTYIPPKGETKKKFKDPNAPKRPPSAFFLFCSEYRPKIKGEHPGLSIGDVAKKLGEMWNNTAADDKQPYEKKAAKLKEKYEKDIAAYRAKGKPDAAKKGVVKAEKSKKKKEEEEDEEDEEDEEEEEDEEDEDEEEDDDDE
Target,log2 fold change (lapatinib),log2 fold change (pictilisib),log2 fold change (crizotinib),log2 fold change [1],log2 fold change (duvelisib),log2 fold change (gandotinib),log2 fold change (tozasertib),log2 fold change (doramapimod),log2 fold change (bafetinib),log2 fold change [2],log2 fold change (nilotinib),log2 fold change [3],log2 fold change (dasatinib),log2 fold change [4],log2 fold change [5],log2 fold change (quisinostat),log2 fold change (tipifarnib),log2 fold change [6],log2 fold change [7],log2 fold change [8]
HAUS3 (UniProt Q68CZ6),-0.011,-0.001,-0.084,0.013,-0.042,-0.059,0.014,-0.034,-0.11,0.079,0.02,-0.027,-0.075,0.008,0.003,-0.059,-0.045,0.017,-0.015,-0.038
KEAP1 (UniProt Q14145),-0.005,-0.023,-0.007,0,0.026,0.019,-0.017,0.01,0,0.008,-0.01,0.01,-0.023,-0.014,-0.044,-0.078,-0.02,0.011,0.022,-0.002
HAUS7 isoform 2 (UniProt Q99871),0.022,0.012,-0.053,0.102,-0.063,-0.156,-0.113,0.072,-0.139,0.015,0.021,0.007,0.015,0.055,-0.026,-0.037,-0.011,0.063,0.024,-0.047
IRF2BPL (UniProt Q9H1B7),0.017,0.024,-0.006,-0.216,0.006,0.07,-0.005,-0.004,-0.015,0.075,0.001,0.005,-0.043,0.054,-0.059,0.032,-0.069,-0.01,0,0
GON4L (UniProt Q3T8J9),0.006,-0.04,-0.05,-0.066,-0.045,0.391,-0.054,-0.011,-0.07,0.01,0.003,0.012,0.025,0.067,0.041,-0.061,-0.01,0.019,-0.02,0.022
HDAC6 (UniProt Q9UBN7),-0.019,-0.085,-0.039,0.014,0.065,-0.017,0.002,0.012,-0.069,-0.01,0.078,-0.016,-0.06,-0.034,0.042,0.031,0.024,-0.01,0.034,-0.027
HAUS6 (UniProt Q7Z4H7),0.001,-0.028,-0.029,-0.054,0.006,-0.041,0.046,-0.009,0.051,0.104,-0.022,-0.008,-0.057,0.022,0.038,-0.066,0.053,0.035,-0.055,-0.004
HS1BP3 (UniProt Q53T59),0.024,-0.019,0.006,-0.253 (active),-0.047,0.068,0.021,-0.019,-0.048,0.074,0.021,-0.016,0.023,-0.007,0,-0.006,0.042,-0.019,0.024,-0.014
KBTBD4 isoform 2 (UniProt Q9NVX7),0.03,-0.015,-0.038,-0.075,0.056,0.109,-0.068,-0.023,-0.013,0.047,0.063,-0.019,-0.017,-0.086,-0.022,-0.038,0.154,0.086,-0.018,-0.039
INPP4A (UniProt Q96PE3),-0.028,-0.116,-0.024,-0.086,0.025,0.003,0.065,0.014,0.132,0.128,0.012,-0.021,0.028,0.005,0.123,-0.03,0.03,0.032,0.015,0.032
HMGB1 (UniProt P09429),0.017,0.02,-0.024,0.304 (active),0.028,-0.097,0.03,-0.014,0.079,-0.154,0.056,-0.002,0.03,0.064,-0.03,0.108,0.026,-0.021,0,-0.011
HSPA8 (UniProt E9PN89),0.046,0.05,-0.31,-0.706 (active),0.004,0.169,0.074,0.314,-0.021,0.299,0.013,-0.008,-0.209,-0.055,-0.032,-0.415,0.006,0,0.084,-0.089
HSP90AA4P (UniProt Q58FG1),-0.035,-0.129,-0.032,-0.464 (active),0.011,0.042,0.08,-0.034,-0.235,0.128,-0.157,0.052,0.029,-0.062,0.038,-0.145,0.01,-0.065,-0.047,-0.024
HSPB1 (UniProt P04792),-0.017,-0.013,0.036,0.008,0.014,-0.018,-0.017,-0.31 (active),-0.031,-0.021,-0.001,0.003,-0.032,0.012,0.015,0.025,-0.006,0.006,0,0.006
HMGCL (UniProt P35914),-0.005,-0.029,0.012,0.033,0.002,-0.029,0.026,0.008,-0.016,-0.031,0.011,-0.041,0.029,0.023,0.02,-0.017,-0.013,0.018,-0.033,0.015
IMPDH1 isoform 6 (UniProt P20839),-0.001,0.01,-0.021,-0.061,-0.013,0.046,0.014,0.033,-0.037,0.064,0.008,-0.034,-0.033,0.015,-0.006,-0.121,-0.017,-0.007,-0.008,-0.012

# Reference: the supplement of paper PMC10849652
